# Assay results published in PubChem BioAssay.
# Activity calls are given as the source filed them. Unless noted, how the calls were made is not given here.
# Tests used:
# [1] = test system: XIP peptide (Xip251-270) binding; assay: XIP fragment 251-270 binding compounds – biochemical, small-molecule microarray, fluorescence 635/667 nm, 0.1 µg/mL protein, primary screen (AID 1182); conditions: fluorescent protein binding, 635 nm, higher = more signal, called active from +8 up or from −8 down
# XIP peptide (Xip251-270) = assay: compounds binding XIP fragment 251-270 – biochemical, small-molecule microarray, fluorescence 635/667 nm, 0.5 µg/mL protein, primary screen (AID 1183); conditions: fluorescence 635 nm, higher = more signal
# [2] = blood-stage malaria parasite viability loss – strain 3D7, DAPI fluorescence, 100 nL, primary screen (AID 1184);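 further: parasites grown inside human red blood cells in medium with human serum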; conditions: P. falciparum 3D7 growth, 3 d, higher = more signal
# [3] = target: Homeobox protein Hox-A13 (Mus musculus) (UniProt Q62424); assay: disruptors of Hoxa13 oligonucleotide interaction – biochemical, fluorescence polarization, labeled oligonucleotide, primary screen (AID 1185); conditions: Hoxa13:DNA binding, 15 min, higher = more signal, called active from +8 up or from −8 down
# [4] = blockers of DNA damage checkpoint Chk1 activation – imaging, HeLa, hydroxyurea, phospho-Chk1 antibody, percent positive cells, primary screen (AID 1186); conditions: hydroxyurea-induced phospho-Chk1 immunofluorescence imaging, higher = more signal
# [5] = blockers of DNA damage checkpoint Chk1 activation – imaging, HeLa, hydroxyurea, phospho-Chk1 nuclear intensity, primary screen (AID 1187); conditions: hydroxyurea-induced phospho-Chk1 immunofluorescence imaging, higher = more signal
# Chain of Homeobox protein Hox-A13 (Mus musculus) (Q62424 whole entry, looked up): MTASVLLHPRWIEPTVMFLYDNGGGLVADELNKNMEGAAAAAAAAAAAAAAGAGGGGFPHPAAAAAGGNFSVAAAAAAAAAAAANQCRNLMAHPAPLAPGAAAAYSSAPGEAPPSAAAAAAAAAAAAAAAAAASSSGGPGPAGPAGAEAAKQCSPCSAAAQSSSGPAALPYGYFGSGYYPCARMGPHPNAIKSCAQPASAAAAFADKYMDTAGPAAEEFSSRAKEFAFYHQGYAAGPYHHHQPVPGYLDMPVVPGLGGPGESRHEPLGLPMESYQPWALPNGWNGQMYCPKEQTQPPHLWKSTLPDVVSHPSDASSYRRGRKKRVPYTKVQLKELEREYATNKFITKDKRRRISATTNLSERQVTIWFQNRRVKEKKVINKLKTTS
SMILES,composite z-score [1],composite z-score (XIP peptide (Xip251-270)),z-score [2],z-score [3],z-score [4],z-score [5]
CCOC(=O)C[C@H]1[C@H](OC(=O)c2ccccc2-c2ccccc2)[C@@H](NC(=O)c2ccccc2)c2cc(OCCCO)ccc2N1C(=O)Cc1ccc(OC)cc1,-0.231 (inactive),-0.73,-0.375,-2.77 (inactive),0.237 (inactive),0.356 (inactive)
COC(=O)[C@H]1N=C(c2ccc(OCCCO)cc2)O[C@H]1c1ccccc1CN=[N+]=[N-],0.262 (inactive),0.62,-1.79,-1.53 (inactive),0.0721 (inactive),0.328 (inactive)
CC(C)C(CO)N1C(=O)[C@@H]2[C@H]3C(=O)OCC=C[C@H]3OC23C=CCN(Cn2nnc4ccccc42)C(=O)[C@@H]13 (stereo partly drawn),-0.406 (inactive),-0.705,-0.229,-3.05 (inactive),0.123 (inactive),0.11 (inactive)
C=CCC(OC(C)=O)[C@@H]1[C@@H](N(Cc2cc3ccccc3o2)C(=O)Cc2ccc(OC)cc2)c2cc(OCCCO)ccc2N1C(=O)c1ccc(-c2ccccc2)cc1 (stereo partly drawn),-0.341 (inactive),-0.236,-2.84,-1.11 (inactive),0.298 (inactive),0.549 (inactive)
[N-]=[N+]=NCc1ccccc1[C@H]1OC(c2ccc(OCCCO)cc2)=N[C@@]1(Cc1ccccc1N=[N+]=[N-])C(=O)NCCN1CCOCC1,0.175 (inactive),0.795,-2.21,-3.06 (inactive),0.0262 (inactive),-0.0057 (inactive)
CCCC=C(CCC)[C@@H](NC(=O)Cc1ccccc1)c1ccc(C(=O)OC)cc1,0.349 (inactive),0.34,-0.958,-1.93 (inactive),0.374 (inactive),-0.309 (inactive)
CN(C)CCCNC(=O)[C@@]1(Cc2ccccc2I)c2ccccc2C(=O)N(Cc2ccccc2Cl)[C@H]1c1ccc(CO)cc1,0.191 (inactive),0.774,-2.21,-0.316 (inactive),-0.022 (inactive),-0.461 (inactive)
[N-]=[N+]=NCc1ccccc1[C@H]1OC(c2ccc(OCCCO)cc2)=N[C@@]1(Cc1ccccc1)C(N)=O,1.78 (inactive),0.852,-0.676,-3.61 (inactive),-0.441 (inactive),-0.189 (inactive)
COCCOC(=O)N1C(=O)[C@@]2(c3ccccc31)[C@H](c1ccc(OCCO)cc1)N1[C@H](c3ccccc3)[C@H](c3ccccc3)OC(=O)[C@H]1[C@@H]2C(=O)NC[C@H](O)c1ccccc1,0.103 (inactive),0.808,-1.64,-4.23 (inactive),0.228 (inactive),0.726 (inactive)
C[C@]12C(=O)N(CCCO)[C@@H]3C(=O)N(c4ccc(Cl)cc4)CC=CC31O[C@@H]1/C=C\CCCOC(=O)C12 (stereo partly drawn),-0.232 (inactive),-0.271,0.571,-6.08 (inactive),-0.647 (inactive),-0.0294 (inactive)
Cc1ccc(N2C(=O)c3ccccc3[C@](C)(C(=O)NC(C)C)[C@@H]2c2ccc(CO)cc2)nc1,-0.224 (inactive),0.677,-0.736,-0.858 (inactive),0.0932 (inactive),0.205 (inactive)
CCOC(=O)C1=CC[C@@H](c2cccc(Br)c2)N(S(=O)(=O)c2ccc(C)cc2)[C@H]1c1ccc([N+](=O)[O-])cc1,0.422 (inactive),0.707,-1.92,4.18 (inactive),0.476 (inactive),0.508 (inactive)
COc1cc(C(O)C2C=CC3C(=O)NC(=O)C3N2Nc2ccc(Cl)cc2Cl)cc(OC)c1OC (stereo not drawn),0.587 (inactive),0.619,-0.395,-6.07 (inactive),0.136 (inactive),0.148 (inactive)
O=C1C2C=CC(C(O)c3ccccn3)N(Nc3ccccc3)C2C(=O)N1c1ccccc1 (stereo not drawn),0.099 (inactive),0.116,-0.244,-1.65 (inactive),-0.849 (inactive),-0.791 (inactive)
C=CC[C@@]1(C(=O)NCC(O)CO)N=C(c2ccc(OCCCO)cc2)O[C@@H]1c1ccccc1 (stereo partly drawn),2.6 (inactive),0.691,-0.869,-4.25 (inactive),-0.379 (inactive),-0.244 (inactive)
O=C(CS)NCCCCCNC(=O)[C@@H]1C[C@@H]2C(=O)N3CCC[C@H]3C(=O)N2[C@@H]1c1ccc(O)cc1,0.262 (inactive),0.716,0.924,-2.66 (inactive),0.0756 (inactive),0.0698 (inactive)
N#Cc1ccc(NN2C(C(O)c3ccccc3)C=CC3C(=O)N(c4ccccc4)C(=O)C32)cc1 (stereo not drawn),0.283 (inactive),0.026,0.635,-2.61 (inactive),0.422 (inactive),0.691 (inactive)

SMILES,composite z-score [1],composite z-score (XIP peptide (Xip251-270)),z-score [2],z-score [3],z-score [4],z-score [5]
O=C1N(CCS(=O)(=O)c2ccccc2)c2ccccc2[C@H]2OC(c3ccc(OCCCO)cc3)=N[C@@]12CCS(=O)(=O)c1ccccc1,2.51 (inactive),0.776,-2.05,0.758 (inactive),0.109 (inactive),0.545 (inactive)
COCCCNC(=O)[C@@]1(Cc2ccccc2CN=[N+]=[N-])N=C(c2ccc(OCCCO)cc2)O[C@H]1c1ccccc1N=[N+]=[N-],0.167 (inactive),0.668,-2.22,-2.62 (inactive),-0.498 (inactive),-0.475 (inactive)
CO[C@H]1O[C@H](CO)[C@@H](OC(=O)Nc2ccc(C(F)(F)F)cc2)[C@H](OC(=O)Nc2ccccc2)[C@H]1OC(=O)Nc1ccccc1,1.91 (inactive),0.911,-2.56,-5.12 (inactive),-0.628 (inactive),-0.699 (inactive)
COC(=O)C(CC#Cc1ccc2c(c1)[C@]1(C(=O)N2)[C@H](C(=O)N2CCc3cc(OC)c(OC)cc3C2)[C@H]2C(=O)O[C@H](c3ccccc3)[C@H](c3ccccc3)N2[C@@H]1c1ccc(O)cc1)C(=O)OC,0.534 (inactive),0.789,-2.45,-0.323 (inactive),0.297 (inactive),0.826 (inactive)
COCCOC(=O)N1C(=O)[C@@]2(c3cc(C#CC4(O)CCCCCC4)ccc31)[C@H](C(=O)N1CCN(c3ncccn3)CC1)[C@H]1C(=O)O[C@H](c3ccccc3)[C@H](c3ccccc3)N1[C@@H]2c1ccc(O)cc1,0.119 (inactive),0.723,-0.849,-0.575 (inactive),0.133 (inactive),0.559 (inactive)
COCCOC(=O)N1C(=O)[C@@]2(c3cc(C#Cc4ccc(OC)cc4)ccc31)[C@H](C(=O)N1CCc3cc(OC)c(OC)cc3C1)[C@H]1C(=O)O[C@H](c3ccccc3)[C@H](c3ccccc3)N1[C@@H]2c1ccc(O)cc1,1.64 (inactive),0.759,-1.65,-0.63 (inactive),-0.241 (inactive),-0.261 (inactive)
C=C(C(=O)CC[C@H](OC(=O)c1cccnc1)c1ccc(OCCO)cc1)C(C)C,0.538 (inactive),0.551,-2.02,-4.81 (inactive),0.387 (inactive),0.05 (inactive)
COCCOC(=O)N1C(=O)[C@@]2(c3cc(C#CC4(O)CCCCCC4)ccc31)[C@H](C(=O)NC[C@H](O)c1ccccc1)[C@H]1C(=O)O[C@H](c3ccccc3)[C@H](c3ccccc3)N1[C@@H]2c1ccc(OCCO)cc1,-0.274 (inactive),0.624,-1.19,-0.375 (inactive),0.0542 (inactive),0.167 (inactive)
COC(=O)c1ccc(OC)c(/C=C\CC(CCc2ccccc2)OC(=O)c2ccncc2)c1 (stereo not drawn),-0.661 (inactive),-0.329,-0.687,-2.52 (inactive),0.0946 (inactive),0.459 (inactive)
CN(C)C(=O)[C@@]1(Cc2ccccc2N=[N+]=[N-])N=C(c2ccc(OCCCO)cc2)O[C@H]1c1ccccc1N=[N+]=[N-],0.976 (inactive),0.596,-2.32,-4.6 (inactive),0.0092 (inactive),0.398 (inactive)
CCCN1C(=O)[C@@]2(Cc3ccccc3)N=C(c3ccc(OCCCO)cc3)O[C@H]2c2ccccc21,1.19 (inactive),0.808,-2.38,-4.39 (inactive),0.276 (inactive),0.555 (inactive)
O=C1NC(=O)C2C1C=CC(C(O)c1ccc(-c3ccccc3)s1)N2Nc1ccccn1 (stereo not drawn),1.05 (inactive),0.212,-0.169,-3.88 (inactive),0.773 (inactive),-0.264 (inactive)
Cc1ccc(S[C@]2(C(=O)NCCN3CCOCC3)CC(=O)N(C3Cc4ccccc4C3)[C@@H]2c2ccc(CO)cc2)cc1,0.487 (inactive),0.547,-0.196,-4.63 (inactive),0.672 (inactive),1 (inactive)
CN1C(=O)C2C=CC(C(O)C3CCCCC3)N(N(c3ccccc3)c3ccccc3)C2C1=O (stereo not drawn),-0.119 (inactive),0.63,0.721,-4.01 (inactive),0.74 (inactive),-0.024 (inactive)
NC(=O)NCC#Cc1ccc2c(c1)[C@]1(C(=O)N2)[C@H](c2ccc(OCCO)cc2)N2[C@H](c3ccccc3)[C@H](c3ccccc3)OC(=O)[C@H]2[C@@H]1C(=O)N1CCN(c2ncccn2)CC1,0.0244 (inactive),0.353,0.149,0.314 (inactive),0.432 (inactive),1.09 (inactive)
COc1ccc(C(=O)Nc2ccc(CN3C(=O)[C@@]4(O[C@@H](CC(=O)N5Cc6ccccc6C[C@H]5CO)[C@H]([Si](C)(C)c5ccc(OC)cc5)[C@H]4C)c4ccccc43)cc2)cc1,1.38 (inactive),0.701,-1.23,-2.48 (inactive),0.175 (inactive),0.514 (inactive)
